# Values without a mark were called inactive. Results filed as inconclusive are left out. A call without a number means that no potency is given here. Calls of active or inactive are those of the source. Unless noted, calls follow the shape of the full dose curve.
# Experiments:
# [1] = Nuclear factor erythroid 2-related factor 2/antioxidant responsive element (Nrf2/ARE) small molecule agonists: qHTS cell viability counter screen in human keratinocytes (AID 1919968; active = well fitted curve in the direction sought with a large enough effect in the repeat runs; an effect the other way counts as inactive or inconclusive; also: nearly all actives have a fitted effect of over 55% in size; also: potency is read from the fitted curve at half-maximal effect)
# In short: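 In human HaCaT keratinocytes stably expressing an ARE-driven luciferase, compound exposure lasted 23 h at 37 C under 5% CO2. Viable cells are quantified with a protease-based fluorogenic reagent (CellTiter-Fluor) read 1 h after addition.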
# [2] = Nuclear factor erythroid 2-related factor 2/antioxidant responsive element (Nrf2/ARE) small molecule agonists: luciferase reporter gene qHTS assay in human keratinocytes (AID 1919969); also: nearly all actives have a fitted effect of over 35% in size
# [3] = biological target: Gonadotropin-releasing hormone receptor (Homo sapiens) (UniProt P30968); test: Human gonadotropin-releasing hormone receptor (GnRHR) small molecule agonists, calcium flux assay in GnRHR-HEK293 cells (AID 1920063); also: nearly all actives have a fitted effect of over 35% in size
# Sequence of Gonadotropin-releasing hormone receptor (Homo sapiens) (P30968 whole entry, looked up): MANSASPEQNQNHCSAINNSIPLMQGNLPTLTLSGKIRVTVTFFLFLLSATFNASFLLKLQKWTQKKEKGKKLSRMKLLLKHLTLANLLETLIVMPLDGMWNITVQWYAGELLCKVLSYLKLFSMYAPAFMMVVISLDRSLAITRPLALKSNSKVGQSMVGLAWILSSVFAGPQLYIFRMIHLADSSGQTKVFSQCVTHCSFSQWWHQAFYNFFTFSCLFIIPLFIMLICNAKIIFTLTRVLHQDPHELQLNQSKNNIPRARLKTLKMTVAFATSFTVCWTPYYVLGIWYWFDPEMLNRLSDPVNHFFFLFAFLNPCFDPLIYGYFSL
# In short: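 Intracellular calcium rise is the read-out: engineered human GnRHR HEK293 cells, dye-loaded, are exposed to DMSO-dissolved compounds and fluorescence at Ex/Em 480/540 is tracked for 3 min.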
# [4] = biological target: KiSS-1 receptor (Homo sapiens) (UniProt Q969F8); test: Human kisspeptin (KISS1R) small molecule agonists, calcium flux assay in KISS1R-HEK293 cells (AID 1920064; active = well fitted curve in the direction sought with a large enough effect in the repeat runs; an effect the other way counts as inactive or inconclusive)
# Sequence of KiSS-1 receptor (Homo sapiens) (Q969F8 whole entry, looked up): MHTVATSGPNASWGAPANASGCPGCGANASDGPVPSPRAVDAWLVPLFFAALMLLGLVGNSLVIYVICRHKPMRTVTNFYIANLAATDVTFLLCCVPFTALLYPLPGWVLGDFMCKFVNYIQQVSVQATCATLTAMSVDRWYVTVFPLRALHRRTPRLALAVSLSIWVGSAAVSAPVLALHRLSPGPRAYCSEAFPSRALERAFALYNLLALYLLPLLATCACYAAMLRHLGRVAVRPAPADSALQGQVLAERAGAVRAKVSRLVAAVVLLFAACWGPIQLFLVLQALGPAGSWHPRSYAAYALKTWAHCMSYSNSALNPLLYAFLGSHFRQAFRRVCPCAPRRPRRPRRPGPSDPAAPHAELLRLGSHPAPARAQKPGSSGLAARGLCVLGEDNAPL
# In short: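 Concentration-response testing used 15 concentrations in triplicate on human KISS1R-expressing HEK293 cells. Calcium-dependent fluorescence (Ex/Em 480/540) was followed kinetically for 3 min after compound transfer.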
# [5] = G protein-coupled receptor (GPCR) small molecule agonists, calcium flux assay: HEK293 wild type cell line counter screen (AID 1920065)
# In short: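 Fluorescence intensity signals activation. After overnight (18 h) culture and a 1 h calcium dye load at 37 C, compounds are added by pin tool and the plate read at 480/540 nm for 3 min in 1 s steps.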
# [6] = p53 small molecule agonists, cell-based qHTS assay with human liver microsomes (AID 1963577);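 also: p53 response element beta-lactamase reporter cells with liver microsomes plus NADPH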
# In short: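 Reporter activation was measured by LiveBLAzer fluorescence intensity in p53RE-bla cells, which had been exposed to compounds for 16 h at 37 C alongside 0.5 mg/mL human liver microsomes and 0.5 mg/mL NADPH (final concentrations).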
# [7] = p53 small molecule agonists, cell-based qHTS assay with rat liver microsomes (AID 1963578)
# In short: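 Compound in DMSO added to p53RE-bla cells 5 h post-plating; rat microsomes/NADPH 0.5 mg/mL final; 16 h, 37 C; LiveBLAzer 2 h RT.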
# [8] = p53 small molecule agonists, cell-based qHTS assay with human liver microsomes: qHTS cell viability counter screen (AID 1963579); also: nearly all actives have a fitted effect of over 45% in size
# In short: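 HLM-supplemented (0.5 mg/mL final) and NADPH-supplemented (0.5 mg/mL final) p53RE-bla cultures, 4,000 cells per well, were dosed with compounds in DMSO for 16 h at 37 C; luminescent ATP detection (CellTiter-Glo, 30 min, room temperature) quantified surviving cells.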
# [9] = p53 small molecule agonists, cell-based qHTS assay: qHTS cell viability counter screen (AID 1963581); also: nearly all actives have a fitted effect of over 45% in size
# In short: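 Luminescence from CellTiter-Glo, reflecting ATP content, serves as the cytotoxicity measure; it is taken after the 2 h reporter substrate step in HCT-116 p53RE-bla cells dosed for 16 h at 37 C.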
# [10] = p53 small molecule agonists, cell-based qHTS assay (AID 1963582; active = well fitted activation curve with a large enough effect in the signal ratio in the repeat runs, not every such curve was filed as active; the % refers to the signal ratio)
# In short: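 After plating, p53RE-bla cells sat 5 h in the incubator; compounds or DMSO vehicle were pinned in; a 16 h incubation at 37 C followed; FRET substrate was added and, 2 h later at RT, fluorescence was measured.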
# [11] = biological target: 5-hydroxytryptamine receptor 2A (Homo sapiens) (UniProt P28223); test: 5-hydroxytryptamine receptor 2A (HTR2A) small molecule antagonists, cell-based qHTS assay (AID 1963586); also: nearly all actives have a fitted effect of over 45% in size
# Sequence of 5-hydroxytryptamine receptor 2A (Homo sapiens) (P28223 whole entry, looked up): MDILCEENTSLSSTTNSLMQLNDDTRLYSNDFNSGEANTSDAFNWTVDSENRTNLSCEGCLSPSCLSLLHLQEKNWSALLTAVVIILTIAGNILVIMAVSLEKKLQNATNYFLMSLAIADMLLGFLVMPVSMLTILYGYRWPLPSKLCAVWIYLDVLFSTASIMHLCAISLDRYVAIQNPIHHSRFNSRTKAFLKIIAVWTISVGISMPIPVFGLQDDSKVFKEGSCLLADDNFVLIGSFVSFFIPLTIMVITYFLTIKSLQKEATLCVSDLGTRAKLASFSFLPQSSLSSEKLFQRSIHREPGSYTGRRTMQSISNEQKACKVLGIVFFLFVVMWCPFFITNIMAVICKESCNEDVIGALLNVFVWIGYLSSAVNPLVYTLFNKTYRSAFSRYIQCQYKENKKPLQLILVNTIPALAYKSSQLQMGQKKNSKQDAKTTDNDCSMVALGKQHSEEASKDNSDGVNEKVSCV
# In short: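 CHO cells stably expressing human HTR2A were plated for 18 h at 37 C, then loaded with calcium dye for 1 h. Compounds were preincubated 5 min at room temperature before DOI (4 nM solution) was added. Kinetic fluorescence was read for 3 min.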
# [12] = biological target: 5-hydroxytryptamine receptor 2A (Homo sapiens) (UniProt P28223); test: 5-hydroxytryptamine receptor 2A (HTR2A) small molecule agonists, cell-based qHTS assay (AID 1963587); also: nearly all actives have a fitted effect of over 30% in size
# In short: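 HTR2A-CHO cells, plated 18 h at 37 C/5% CO2, dye-loaded 1 h at 37 C; compounds in DMSO added by pin tool (agonist mode). Intracellular calcium flux read as kinetic fluorescence on FDSS over 2 min at 1 s intervals.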
# [13] = biological target: Muscarinic acetylcholine receptor M1 (Homo sapiens) (UniProt P11229); test: Cholinergic receptor muscarinic 1 (CHRM1) small molecule antagonists, cell-based qHTS assay (AID 1963588); also: nearly all actives have a fitted effect of over 40% in size
# Sequence of Muscarinic acetylcholine receptor M1 (Homo sapiens) (P11229 whole entry, looked up): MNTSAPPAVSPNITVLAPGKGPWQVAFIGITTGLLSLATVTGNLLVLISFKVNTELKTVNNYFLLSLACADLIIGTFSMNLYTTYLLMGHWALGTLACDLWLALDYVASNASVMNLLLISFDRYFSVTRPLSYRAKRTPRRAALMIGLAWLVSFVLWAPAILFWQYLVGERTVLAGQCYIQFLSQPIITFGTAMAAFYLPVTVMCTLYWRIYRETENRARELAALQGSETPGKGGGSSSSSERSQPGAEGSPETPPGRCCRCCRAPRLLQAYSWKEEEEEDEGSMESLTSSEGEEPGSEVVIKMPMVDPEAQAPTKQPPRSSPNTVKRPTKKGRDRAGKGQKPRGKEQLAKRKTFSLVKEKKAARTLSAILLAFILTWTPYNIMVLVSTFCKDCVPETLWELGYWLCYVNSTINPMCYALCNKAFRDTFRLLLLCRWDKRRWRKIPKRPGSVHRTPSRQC
# In short: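 Compounds were tested at 15 concentrations in three independent runs. Dye-loaded CHRM1-CHO cells were exposed 5 min at room temperature before stimulation by acetylcholine added at 50nM. Intracellular calcium was read kinetically on FDSS for 3 min.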
# [14] = cAMP Responsive Elements (CRE) small molecule agonists, cell-based qHTS assay (AID 1963590)
# In short: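 Compound exposure lasted 3 h at 37 C/5% CO2 in CRE-bla HEK 293T cells grown in assay medium with 10% dialyzed FBS and 25 mM HEPES. Reporter signal came from LiveBLAzer B/G FRET substrate, 2 h, room temperature.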
# [15] = cAMP Responsive Elements (CRE) small molecule antagonists, cell-based qHTS assay (AID 1963591; active = well fitted inhibition curve with a large enough effect in the signal ratio in the repeat runs, not every such curve was filed as active; the % refers to the signal ratio)
# In short: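 Stimulation used NKH477 at a final 0.25 uM for 3 h in compound-treated CRE-bla HEK293T cells, seeded 18 h beforehand. Reporter activity was measured with LiveBLAzer B/G FRET substrate after 2 h at room temperature.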
# [16] = biological target: Beta-2 adrenergic receptor (Homo sapiens) (UniProt P07550); test: Adrenergic beta2 receptor (ADRB2) small molecule antagonists, cell-based qHTS assay (AID 1963592); also: series mostly up to about 92 µM; nearly all actives have a fitted effect of over 50% in size
# Sequence of Beta-2 adrenergic receptor (Homo sapiens) (P07550 whole entry, looked up): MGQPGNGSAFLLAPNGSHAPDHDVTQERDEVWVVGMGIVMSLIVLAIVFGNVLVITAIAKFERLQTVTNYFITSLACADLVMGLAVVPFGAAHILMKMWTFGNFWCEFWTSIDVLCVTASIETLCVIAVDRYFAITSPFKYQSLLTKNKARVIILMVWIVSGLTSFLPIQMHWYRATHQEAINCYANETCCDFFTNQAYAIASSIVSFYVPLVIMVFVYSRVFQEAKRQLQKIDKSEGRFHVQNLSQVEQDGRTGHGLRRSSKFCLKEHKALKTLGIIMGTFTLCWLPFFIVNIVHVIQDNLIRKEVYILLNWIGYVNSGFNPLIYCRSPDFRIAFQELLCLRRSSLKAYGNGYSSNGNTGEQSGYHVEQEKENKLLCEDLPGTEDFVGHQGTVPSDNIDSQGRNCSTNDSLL
# In short: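 Assay format: CHO-ADRB2 cells, 18-20hr seeding at 37C/5% CO2, then compound plus 1nM isoproterenol agonist mix for 0.5hr RT. Homogeneous time-resolved fluorescence cAMP detection after 1hr, expressed as 665/615 nm ratio.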
# [17] = biological target: D(2) dopamine receptor (Homo sapiens) (UniProt P14416); test: Dopamine D2 receptor (DRD2) small molecule antagonists, cell-based qHTS assay (AID 1963595; active = well fitted inhibition curve with a large enough effect in the signal ratio in the repeat runs, with a control signal flat; the % refers to the signal ratio)
# Sequence of D(2) dopamine receptor (Homo sapiens) (P14416 whole entry, looked up): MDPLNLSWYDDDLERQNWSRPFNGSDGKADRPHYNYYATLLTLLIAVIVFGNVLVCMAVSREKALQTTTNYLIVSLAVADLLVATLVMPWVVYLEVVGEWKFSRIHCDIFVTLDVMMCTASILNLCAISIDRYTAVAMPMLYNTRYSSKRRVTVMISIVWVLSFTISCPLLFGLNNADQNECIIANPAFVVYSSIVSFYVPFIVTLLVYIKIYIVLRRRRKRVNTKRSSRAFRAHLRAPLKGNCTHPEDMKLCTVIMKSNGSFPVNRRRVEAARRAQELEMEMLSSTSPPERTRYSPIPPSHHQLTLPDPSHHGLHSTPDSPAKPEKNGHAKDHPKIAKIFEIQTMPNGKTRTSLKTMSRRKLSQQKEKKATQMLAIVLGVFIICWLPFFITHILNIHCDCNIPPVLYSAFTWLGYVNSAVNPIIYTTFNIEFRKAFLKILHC
# In short: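 Human DRD2 antagonist qHTS measuring cAMP by HTRF. The cells are exposed to compound for 10 min, then to NKH477 (200 nM) and quinpirole (12 nM) for 30 min at RT, with Ro20-1724 (0.1 mM) present throughout.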
# [18] = biological target: Muscarinic acetylcholine receptor M1 (Homo sapiens) (UniProt P11229); test: Cholinergic receptor muscarinic 1 (CHRM1) small molecule agonists, cell-based qHTS assay (AID 1963589); also: nearly all actives have a fitted effect of over 35% in size
# In short: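 Fluorescent calcium dye reports M1 activation in stably transfected CHO cells. Compounds, 15 concentrations, added after 1 h dye loading at 37 C; kinetic reading at 1 sec intervals.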
# [19] = biological target: D(2) dopamine receptor (Homo sapiens) (UniProt P14416); test: Dopamine D2 receptor (DRD2) small molecule agonists, cell-based qHTS assay (AID 1963594); also: nearly all actives have a fitted effect of over 35% in size
# In short: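 HEK293 cells stably expressing DRD2 were cultured 24 h at 37 C, then given Ro20-1724 (0.1 mM final) and compounds for 10 min at room temperature. NKH477 (200nM) was then added for 30 min. cAMP was read by HTRF.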
# [20] = p53 small molecule agonists, cell-based qHTS assay with rat liver microsomes: qHTS cell viability counter screen (AID 1963580); also: nearly all actives have a fitted effect of over 45% in size
# In short: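 Luminescent ATP readout (CellTiter-Glo, 30 min at room temperature) reports viability of p53RE-bla HCT-116 cells after 16 h at 37 C with test compounds under metabolic activation by rat liver microsomes and NADPH at 0.5 mg/mL final each.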
smiles,measurement,setting,value
CCCCCCCC/C=C\CCCCCCCC(=O)OCCCC,"activity change, negative = cytotoxicity",[1],4.3% [at 19 µM]
same,"activity, positive = activation",[2],8.08% [at 19 µM]
same,activity change,[3],"1.13% [at 11.8 µM, active compounds read high]"
same,activation,[4],1.04% [at 15.8 µM]
same,activation,[5],0.0792% [at 11.8 µM]
same,activation,[6],-3.86% [at 13.5 µM]
same,activation,[7],-0.57% [at 13.6 µM]
same,"activity change, negative = cytotoxicity",[8],0.909% [at 13.5 µM]
same,"activity change, negative = cytotoxicity",[9],6.46% [at 13.5 µM]
same,activation,[10],-0.177% [at 13.5 µM]
same,"activity, negative = inhibition",[11],-6.13% [at 12.7 µM]
same,activation,[12],5.55% [at 15.9 µM]
same,"activity, negative = inhibition",[13],5.7% [at 12.6 µM]
same,activation,[14],0.955% [at 19 µM]
same,"activity change, negative = inhibition",[15],-13.9% [at 18.9 µM]
same,"activity change, negative = inhibition",[16],-2.11% [at 19 µM]
same,"activity change, negative = inhibition",[17],-12.5% [at 18.9 µM]
CC(=C(CCOC(=O)C(C)C)SSC(CCOC(=O)C(C)C)=C(C)N(C=O)Cc1cnc(C)nc1N)N(C=O)Cc1cnc(C)nc1N,Potency,[1],inactive
same,Potency,[2],inactive
same,Potency,[3],inactive
same,Potency,[4],inactive
same,Potency,[5],inactive
same,Potency,[6],inactive
same,Potency,[7],inactive
same,Potency,[8],inactive
same,Potency,[9],inactive
same,Potency,[10],inactive
same,Potency,[11],inactive
same,Potency,[13],inactive
same,Potency,[18],inactive
same,Potency,[14],inactive
same,Potency,[15],inactive
same,Potency,[19],inactive
CC(CC=O)CC(C)(C)C (configuration not stated),Potency,[1],inactive
same,Potency,[2],inactive
same,Potency,[3],inactive
same,Potency,[4],inactive
same,Potency,[5],inactive
same,Potency,[6],inactive
same,Potency,[7],inactive
same,Potency,[20],inactive
same,Potency,[9],inactive
same,Potency,[10],inactive
same,Potency,[11],inactive
same,Potency,[12],inactive
same,Potency,[13],inactive
same,Potency,[18],inactive
same,Potency,[14],inactive
same,Potency,[15],inactive
same,Potency,[16],inactive
same,Potency,[19],inactive
same,Potency,[17],inactive
O=C1c2ccccc2C(=O)C1c1ccc2cc(S(=O)(=O)O)cc(S(=O)(=O)O)c2n1,Potency,[1],58.9 µM (active)
same,Potency,[2],inactive
same,Potency,[3],inactive
same,Potency,[4],inactive
same,Potency,[5],inactive
same,Potency,[6],inactive
same,Potency,[7],inactive
same,Potency,[8],inactive
same,Potency,[9],inactive
same,Potency,[10],inactive
same,Potency,[11],inactive
same,Potency,[12],inactive
same,Potency,[13],inactive
same,Potency,[14],inactive
same,Potency,[15],inactive
same,Potency,[16],inactive
same,Potency,[19],inactive
same,Potency,[17],inactive
NC(=O)NS(=O)(=O)c1ccc(Cl)cc1,Potency,[1],inactive
same,Potency,[2],inactive
same,Potency,[3],inactive
same,Potency,[4],inactive
same,Potency,[5],inactive
same,Potency,[6],inactive
same,Potency,[7],inactive
same,Potency,[8],inactive
same,Potency,[9],inactive
same,Potency,[10],inactive
same,Potency,[11],inactive
same,Potency,[12],inactive
same,Potency,[18],inactive
same,Potency,[14],inactive
same,Potency,[15],inactive
same,Potency,[16],inactive
same,Potency,[19],inactive
same,Potency,[17],inactive
O=C(O[C@@H](C(=O)O)[C@@H](OC(=O)c1ccccc1)C(=O)O)c1ccccc1,Potency,[1],inactive
same,Potency,[2],inactive
same,Potency,[3],inactive
same,Potency,[4],inactive
same,Potency,[5],inactive
same,Potency,[6],inactive
same,Potency,[7],inactive
same,Potency,[8],inactive
same,Potency,[9],inactive
same,Potency,[10],inactive
same,Potency,[11],inactive
same,Potency,[12],inactive
same,Potency,[18],inactive
same,Potency,[14],inactive
same,Potency,[15],inactive
same,Potency,[16],inactive
same,Potency,[19],inactive
same,Potency,[17],inactive
[O-][n+]1ccc(Cl)cc1,Potency,[1],inactive
same,Potency,[2],inactive
same,Potency,[3],inactive
same,Potency,[4],inactive
same,Potency,[5],inactive
same,Potency,[6],inactive
same,Potency,[7],inactive
same,Potency,[8],inactive
same,Potency,[9],inactive
same,Potency,[10],inactive
same,Potency,[11],inactive
same,Potency,[13],inactive
same,Potency,[18],inactive
same,Potency,[15],inactive
same,Potency,[19],inactive
same,Potency,[17],inactive

# Reference: PubChem BioAssay (Tox21)
